{"source": "PubChem BioAssay AID504329", "about": "(Southern Research Specialized Biocontainment Screening …, 2011)", "note": "Among all 340,000 compounds or so, about 1,000 (0.29%) were called active. Cut-off read from the data, not from the text of the source: inconclusive = inhibition above about 27% without an active follow-up result; inactive = below that. These entries were drawn from the full list. Measured potencies and affinities stand elsewhere.", "data": [{"assay": "NS1A inhibition, H1N1 influenza, cell based functional assay (AID 504329)", "settings": "percent inhibition, at 12.5 µM, hits give high values", "values": [{"smiles": "CC(C)C(NC(=O)C1CC(=O)N(Cc2ccccc2)C1)c1nc2ccccc2[nH]1", "note": "(stereo not drawn)", "inhibition": "-13.6% (inactive)"}, {"smiles": "O=C(c1cc2ccccc2c(=O)o1)N1CCCCCC1", "inhibition": "-12.3% (inactive)"}, {"smiles": "Cc1cc(N2CCOCC2)ccc1/C=C1\\NC(=O)N(Cc2ccccc2F)C1=O", "inhibition": "-4.62% (inactive)"}, {"smiles": "CC(=O)Nc1nc(CCl)cs1", "inhibition": "-0.43% (inactive)"}, {"smiles": "NS(=O)(=O)c1ccc(N=Nc2c(O)c(C(=O)O)cc3ccccc23)cc1", "inhibition": "14% (inactive)"}, {"smiles": "NS(=O)(=O)c1ccc(N=Nc2c(O)ccc3ccccc23)cc1", "inhibition": "7.02% (inactive)"}, {"smiles": "Cn1c(O)c(N=Nc2ccc(F)cc2)c2ccccc21", "inhibition": "-0.89% (inactive)"}, {"smiles": "O=C(O)c1cc2ccccc2c(N=Nc2cccnc2)c1O", "inhibition": "16.2% (inactive)"}, {"smiles": "O=S(=O)(O)c1cccc(N=Nc2c(O)ccc3ccccc23)c1", "inhibition": "22.8% (inactive)"}, {"smiles": "Oc1[nH]c2ccccc2c1N=Nc1ccccc1F", "inhibition": "-4.52% (inactive)"}, {"smiles": "O=C(O)c1cc(N=Nc2c(O)ccc3ccccc23)cc(C(=O)O)c1", "inhibition": "13.6% (inactive)"}, {"smiles": "Oc1ccc(N=Nc2ccc3ccccc3c2)cc1", "inhibition": "3.88% (inactive)"}, {"smiles": "Cc1ccccc1C(=O)N=c1sccn1C", "inhibition": "-5.97% (inactive)"}, {"smiles": "O=C(NC1CCCCC1)c1c(O)nc2sccn2c1=O", "inhibition": "0.11% (inactive)"}, {"smiles": "O=C(COc1ccccc1Cl)Nc1ccccc1C(=O)Nc1cccc(C(=O)O)c1", "inhibition": "1.12% (inactive)"}, {"smiles": "COc1ccc(-c2cc(C(=O)Nc3cccc(S(=O)(=O)NCc4ccco4)c3)c3ccccc3n2)cc1OC", "inhibition": "-2.45% (inactive)"}, {"smiles": "COc1ccccc1C(=O)N/C(=C\\c1ccc(Br)cc1)C(=O)NCCO", "inhibition": "-1.68% (inactive)"}, {"smiles": "COC(=O)N/N=C(\\C)c1ccc(C)c([N+](=O)[O-])c1", "inhibition": "2.68% (inactive)"}, {"smiles": "CCC(CC)C(=O)Nc1nnc(S(=O)(=O)Nc2ccccc2C)s1", "inhibition": "-5.98% (inactive)"}, {"smiles": "O=C(COc1ccccc1)NCC(=O)N/N=C/c1ccco1", "inhibition": "8.38% (inactive)"}, {"smiles": "O=C(Nc1ccccc1N1CCOCC1)c1cccc(Oc2ccccc2)c1", "inhibition": "5.8% (inactive)"}, {"smiles": "Oc1[nH]c2ccccc2c1N=Nc1ccccn1", "inhibition": "-23.1% (inactive)"}, {"smiles": "CCCCn1c(O)c(N=Nc2ccccn2)c2ccccc21", "inhibition": "-1.48% (inactive)"}, {"smiles": "CN(C)S(=O)(=O)c1ccc(Cl)c(C(=O)NNC(=O)Cc2nc3ccccc3n2C)c1", "inhibition": "-3.93% (inactive)"}, {"smiles": "Cc1cc(C)nc(NS(=O)(=O)c2ccc(N3C(=O)c4ccccc4C3=O)cc2)n1", "inhibition": "-5.14% (inactive)"}, {"smiles": "CCO/C=C1\\C(=O)N(c2ccccc2)C(=O)c2ccccc21", "inhibition": "4.03% (inactive)"}, {"smiles": "CCOc1ccc(N2C(=O)c3ccccc3C2=O)cc1", "inhibition": "5.19% (inactive)"}, {"smiles": "CCO/C=C1/C(=O)N(c2ccc(OC)cc2)C(=O)c2ccccc21", "inhibition": "1.21% (inactive)"}, {"smiles": "Cc1[nH]c2ccccc2c1C(=O)C(=O)N1CCCc2ccccc21", "inhibition": "-5.75% (inactive)"}, {"smiles": "Cc1cc(N(CCO)CCO)ccc1C(c1ccc(N(CCO)CCO)cc1C)c1ccccc1Cl", "inhibition": "19.6% (inactive)"}, {"smiles": "Nc1ccc(N(CCO)CCO)cc1", "inhibition": "11.7% (inactive)"}, {"smiles": "O=C1CCC(C(=O)N2CCSCC2)CN1CCc1ccccc1", "note": "(stereo not drawn)", "inhibition": "5.31% (inactive)"}, {"smiles": "CCOC(=O)C1=C(Cc2ccc(Cl)cc2)C(=O)c2ccccc2C1=O", "inhibition": "21.1% (inactive)"}, {"smiles": "CCOC(=O)C1=C(Cc2ccc(F)cc2)C(=O)c2ccccc2C1=O", "inhibition": "19.2% (inactive)"}, {"smiles": "N#Cc1c(N)nc2c(c1-c1ccc(F)cc1)CCC2", "inhibition": "0.84% (inactive)"}, {"smiles": "C[C@H](C(=O)NCc1ccccc1)C(=O)c1ccccc1", "inhibition": "8.83% (inactive)"}, {"smiles": "COc1ccc(-c2csc(N(CCc3ccc(OC)c(OC)c3)C(=O)COc3ccccc3)n2)cc1", "inhibition": "1.44% (inactive)"}, {"smiles": "CC(C)CCn1nnnc1C(c1ccc(F)cc1)N1CCC(C(N)=O)CC1", "note": "(stereo not drawn)", "inhibition": "-2.77% (inactive)"}, {"smiles": "CC(=O)c1ccc(-c2ccccc2)cc1", "inhibition": "7.71% (inactive)"}, {"smiles": "O=C(NCc1cccs1)C1CCN(c2nccs2)CC1", "inhibition": "5.59% (inactive)"}, {"smiles": "COc1cc(/C=N/NC(=S)Nc2cccc(C(=O)O)c2)ccc1O", "inhibition": "-4% (inactive)"}, {"smiles": "O=C(N/N=C/c1ccccc1)c1cc[n+]([O-])cc1", "inhibition": "-4.01% (inactive)"}, {"smiles": "COc1ccc(/C=N\\NC(=O)C2=NNC(=O)C2C)cc1", "note": "(stereo not drawn)", "inhibition": "3.13% (inactive)"}, {"smiles": "COc1cc(/C=N/NC(=O)c2ccncc2)c([N+](=O)[O-])cc1OC", "inhibition": "-2.25% (inactive)"}, {"smiles": "COc1cc(/C=N/NC(=O)C2=NNC(=O)C2C)ccc1O", "note": "(stereo not drawn)", "inhibition": "-32.2% (inactive)"}, {"smiles": "O=C(N/N=C/c1ccc(Br)cc1)c1cc[n+]([O-])cc1", "inhibition": "6.04% (inactive)"}, {"smiles": "COc1cc(OC)c([N+](=O)[O-])cc1/C=N/NC(=O)c1ccncc1", "inhibition": "1.29% (inactive)"}, {"smiles": "COc1cc(/C=N/NC(=S)Nc2cccc(C(=O)O)c2)cc(OC)c1OC", "inhibition": "-7.56% (inactive)"}, {"smiles": "CC(NC(=O)c1ccc(NC(=O)CC2SC(N3CCCC3)=NC2=O)cc1)c1ccccc1", "note": "(stereo not drawn)", "inhibition": "-7.82% (inactive)"}, {"smiles": "O=S(=O)(c1ccc(S(=O)(=O)N2CCOCC2)cc1)N1CCCC1", "inhibition": "4.18% (inactive)"}, {"smiles": "CCCCC(=O)N(c1ccc(C(=O)O)cc1)c1nc(-c2ccc(Cl)cc2)c(CC)s1", "inhibition": "-4.2% (inactive)"}, {"smiles": "O=C(NC1CCCCC1)C1CC(=O)N(Cc2ccccc2)C1", "note": "(stereo not drawn)", "inhibition": "-1.57% (inactive)"}, {"smiles": "C[N+](C)(C)C(Cc1ccccc1)C(=O)[O-]", "note": "(stereo not drawn)", "inhibition": "-4.58% (inactive)"}, {"smiles": "CCOc1cc(/C=N/NC(=O)c2cccnc2)ccc1O", "inhibition": "11.3% (inactive)"}, {"smiles": "COc1ccccc1/C=N/NC(=O)C(=O)NCc1cccnc1", "inhibition": "-1.04% (inactive)"}, {"smiles": "COc1cccc(/C=N/NC(=O)C[n+]2ccccc2)c1OC", "inhibition": "0.86% (inactive)"}, {"smiles": "CCOc1cc(Br)cc(/C=N/NC(=O)c2cccnc2)c1O", "inhibition": "15.9% (inactive)"}, {"smiles": "O=C(O)c1cccc(NC(=S)N/N=C/c2cccnc2)c1", "inhibition": "4.47% (inactive)"}, {"smiles": "COc1cc(OC)c(OC)cc1/C=N/NC(=O)C[n+]1ccccc1", "inhibition": "-11.7% (inactive)"}, {"smiles": "O=C(O)c1cccc(NC(=S)N/N=C/c2cccc(O)c2)c1", "inhibition": "2.28% (inactive)"}, {"smiles": "COc1cccc(/C=N/NC(=O)C(=O)NCc2cccnc2)c1OC", "inhibition": "-5.14% (inactive)"}, {"smiles": "CCOc1ccc(NS(=O)(=O)c2cccc(C(=O)NCC3(N(C)C)CCCCC3)c2)cc1", "inhibition": "0.36% (inactive)"}, {"smiles": "Cc1cc2nc(-c3ccc[nH]c3=O)n(Cc3ccc(F)cc3)c2cc1C", "inhibition": "1.86% (inactive)"}]}]}
